Compound activity (PubChem BioAssay)
FH mod = Identification of activators of human fumarate hydratase by quantitative high-throughput screening | AID 1347055, 2019 | Fumarate hydratase, mitochondrial (Homo sapiens), P07954 | 54,000 tested, 0.22% active | Potency, µM (top dose mostly 79.9 µM), for the others: top-dose activity change, negative = inhibition, most hits filed as inhibitors | FH coupled MDH/diaphorase resazurin fluorescence, 15 min; note: potency is the fitted concentration of half-maximal effect; % is set by controls: 0 for no effect and ±100 for the full control effect; the screen sought activators but most active calls are inhibition curves; nearly all actives have a fitted effect of over 45% in size
NTMT1 inh = NTMT1 methyltransferase inhibition; 59,000 tested, 2.5% active; Potency, µM (highest dose often 114 µM), without a hit: top-dose activity change, negative = inhibition, actives largely listed as inhibitors; Q9BV86; NTMT1 MTase-Glo SAH luminescence, purified enzyme;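 note: potency is the fitted concentration of half-maximal effect; plate controls were DMSO vehicle for no effect and no enzyme for full effect; nearly all actives have a fitted effect of over 65% in size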
Target sequence (Q9BV86 whole entry, looked up): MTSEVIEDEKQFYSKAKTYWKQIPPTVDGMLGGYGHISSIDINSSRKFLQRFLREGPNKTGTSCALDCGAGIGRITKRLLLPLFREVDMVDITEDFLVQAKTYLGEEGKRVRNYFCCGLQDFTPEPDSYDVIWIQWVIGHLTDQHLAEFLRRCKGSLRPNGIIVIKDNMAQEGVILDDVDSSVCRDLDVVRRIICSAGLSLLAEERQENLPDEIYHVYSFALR
GPR32 ag = GPR32 (DRV1) agonism, beta-arrestin recruitment; AID 1346428; 48,000 tested, 2.5% active; CHO-K1 GPR32 beta-arrestin PathHunter luminescence, 90 min; zero percent set by DMSO-only wells; activation, % at 76.9 µM; O75388;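 active = activation of at least 60% and not above a set upper limit, about 1 call in 100 departs from these limits; inconclusive = activation of 40% to 60%, or above that upper limit; inactive = activation under 40%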; note: 0% is about no effect
Target sequence (O75388 whole entry, looked up): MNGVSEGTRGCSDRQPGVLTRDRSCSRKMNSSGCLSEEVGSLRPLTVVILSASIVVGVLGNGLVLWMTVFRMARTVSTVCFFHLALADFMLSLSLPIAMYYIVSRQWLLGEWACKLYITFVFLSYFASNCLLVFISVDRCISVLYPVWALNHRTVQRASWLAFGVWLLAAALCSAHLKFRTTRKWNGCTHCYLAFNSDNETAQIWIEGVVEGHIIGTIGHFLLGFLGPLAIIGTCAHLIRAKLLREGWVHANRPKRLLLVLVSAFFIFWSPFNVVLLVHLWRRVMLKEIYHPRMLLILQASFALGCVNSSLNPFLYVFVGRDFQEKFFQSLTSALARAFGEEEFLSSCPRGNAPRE
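Agonism was scored as beta-arrestin recruitment to ProLink-fused GPR32 in stably transfected CHO-K1 cells, giving a chemiluminescent beta-Gal signal; compounds were incubated 90 min at 37 °C.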
HTT-AS act = activates huntingtin-antisense promoter activity; AID 1508624; HEK293 HTT-AS promoter firefly luciferase reporter, 24 h; response scale: percent change from vehicle, -100% = no light; 48,000 tested, 0.24% active; Potency, µM (titrated, usually from 57.5 µM), inactives show top-dose activity change, positive = activation, actives largely listed as activators; note: potency is the fitted concentration of half-maximal effect; nearly all actives have a fitted effect of over 55% in size
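Firefly luciferase signal from promoter-reporter HEK293 cells was scaled between vehicle (0%) and zero RLU (-100%). Compounds were tested at final concentrations of up to 57.5 uM over 24 h at 37 degrees C. PTC124 at 50 uM final served as control inhibitor.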
HTT prom inh = inhibitors of huntingtin promoter activity; Potency, µM (series often up to 57.5 µM), for inactives: top-dose activity change, negative = inhibition, usual class: inhibitors; HEK293 HTT promoter firefly luciferase reporter, 24 h; AID 1508623; 48,000 tested, 0.93% active; note: potency is the fitted concentration of half-maximal effect; nearly all actives have a fitted effect of over 50% in size
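HEK293 Fluc reporter, 2,500 cells/well, 24 h pre-culture; cpds up to 57.5 uM final, 24 h 37 degrees C; Dual-Glo, 10 min RT; normalized vehicle = 0%, zero RLU = -100%.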
Active calls of the source: *; ? = inconclusive; . = no result given; ! = not confirmed by another sample; [ ] = another dose, or the depositor's remark. Only some compounds are listed: those with a hit (about 4.7% of all), similar ones and a draw of the others. Unless noted, calls come from the whole dose curve; as a rule, active = well fitted curve in the direction sought with a large enough effect; inconclusive = small, poorly fitted or top-dose-only effect, or another doubt; inactive = no such curve, though single readings can be large; an effect the other way counts as inactive or inconclusive.

SMILES	FH mod	NTMT1 inh	GPR32 ag	HTT-AS act	HTT prom inh
O=C(O)c1ccc(O)c2ncc(-c3ccc(C(=O)N4CCNCC4)cc3)cc12	.	6.7%	.	.	.
COc1cccc(NC(=O)CSc2nnc(COc3ccc(Cl)cc3)o2)c1	.	.	16.3	.	.
COc1cc2c(NC3CCN(C4CCCCC4)CC3)nc(N3CCCN(C(C)C)CC3)nc2cc1OCCCN1CCCCC1	.	20µM*	.	.	.
CCN1CCOC(=O)C1CC(=O)Nc1ccc(Br)cc1 (centres undefined)	-3.2%	-3.7%	74.4*	-22.6%	-11.4%
CCc1ccccc1NC(=O)Cn1nc(-c2cc(C)ccc2C)c2c(c1=O)CCCC2	?	89.1µM*	-6.2	-14.9%	-15.6%
CCOC(=O)C1CCN(C(=O)Cn2c(=O)oc3cc(S(=O)(=O)N4CCC(C)CC4)ccc32)CC1	-1.9%	-8.9%	-0.1	-24.5%	-15.0%
C[C@H](Oc1cc(-c2cnn(C3CCNCC3)c2)cnc1N)c1c(Cl)ccc(F)c1Cl	-3.1%	?	.	.	.
COc1ccc(OC)c(CNC(=O)c2ccc3c(c2)c(C)c(C)n3C)c1	-12.6%	89.1µM*	-24.3	-11.5%	-4.5%
Cn1cc(-c2cc3n(n2)CCC(=O)N3CCCC(=O)Nc2ccccc2F)c2ccccc21	-5.8%	-1.1%	4.7	-8.7%	-22.1%
CCOC(=O)c1c(C)[nH]c(C)c1S(=O)(=O)N1CCN(c2ccc(Cl)cc2)CC1	-32.6%	-14.9%	68.0*	-21.8%	?
O=C(C[C@@H]1C(C(=O)O)=CO[C@@H](O[C@@H]2O[C@H](CO)[C@@H](O)[C@H](O)[C@H]2O)/C1=C\CO)OCCc1ccc(O)c(O)c1	-2.4%[53.3 µM]	-2.5%[29.8 µM]	.	.	.
CNCCCOc1cc(F)c(-c2c(Cl)nc3ncnn3c2N[C@@H](C)C(F)(F)F)c(F)c1	.	28.2µM*	.	.	.
CCc1ccc(S(=O)(=O)Nc2ccc3oc(C)c(C(=O)OCCOC)c3c2)cc1	.	.	64.4*	.	.
CCc1ccc(N=C2NC(=O)CC(C(=O)Nc3ccc(OC)cc3)S2)cc1 (centres undefined)	-17.4%	-19.6%	91.7*	15.7%[11.5 µM]	-6.2%[11.5 µM]
N#CC(CCCN1CCN(/N=C/c2cccnc2)CC1)(c1ccccc1)c1ccccc1	-11.8%	1.5%[57.5 µM]	.	.	.
C[C@](N)(Cc1ccc(O)c(O)c1)C(=O)O	?	35.5µM*	18.7	-17.3%	-15.3%
CCCCN(CCCC)S(=O)(=O)c1ccc(C(=O)Nc2sc3c(c2C(N)=O)CCN(CC)C3)cc1	-3.9%	2.1%	5.4	-16.7%	-27.0%
COc1ccc(C(=O)COC(=O)CCCC(=O)Nc2ccc(C(C)=O)cc2)cc1	-11.1%	20.0%	18.9	?	65.9%
CCN(C(=O)CSc1ncc(S(=O)(=O)c2ccc(C)c(Cl)c2)c(=O)[nH]1)c1cccc(C)c1	-19.7%	?	75.4*	-13.8%	-23.9%
Cc1ccc(-c2noc(CCCC(=O)NCc3ccco3)n2)cc1	2.9%	-3.9%	10.9	-60.7%	3.55µM*
CC(=O)c1ccc(N2CCN(c3ccc(NC(=O)c4ccc(F)cc4)cc3C(=O)O)CC2)cc1	3.4%	?	8.7	-14.4%	-13.6%
Cc1ccc(C(=O)Nc2ccc3c(c2)N(C)C(=O)c2ccccc2S3)cc1F	?	-7.4%	-6.4	-51.7%	12.6µM*
CCN(CC)S(=O)(=O)c1nnc(NC(=O)c2ccc(C(C)C)cc2)s1	14.0%	8.6%	75.4*	-24.6%	?
COc1ccc(NC(=O)C2CCCN(S(=O)(=O)c3cccs3)C2)cc1 (centres undefined)	-2.7%	15.4%	7.8	-16.9%	-18.7%
CC(C)(C)c1ccc2c(c1)CC[C@H]2NC(=O)Nc1cccc2[nH]ncc12	2.1%	4.4%[57.5 µM]	.	.	.
SMILES	FH mod	NTMT1 inh	GPR32 ag	HTT-AS act	HTT prom inh
Cc1cccc(-n2ncc3c(NC4CCCC4)ncnc32)c1	-5.4%	?	114.1*	?	3.9%
Clc1ccc(N2CCN(c3ncnc4c3nc3n4CCCC3)CC2)cc1	-15.6%	-3.2%	13.8	-89.9%	1.41µM*
CCC(C)Sc1oc(-c2ccco2)nc1S(=O)(=O)c1ccc(Cl)cc1 (centres undefined)	-16.4%	-10.6%	-42.8	-6.4%	?
Cc1cc(C)cc(C(=O)NCCc2sc(-c3ccc(F)cc3)nc2C)c1	-9.4%	13.7%	-11.2	-2.5%	-23.4%
CC(C)(F)C[C@@H](N[C@@H](c1ccc(-c2ccc(S(C)(=O)=O)cc2)cc1)C(F)(F)F)C(=O)NC1(C#N)CC1	4.9%	4.0%[57.5 µM]	.	.	.
COc1cc2[nH]c(=O)n(CCCC(=O)N3CCN(c4cccc(C(F)(F)F)c4)CC3)c(=O)c2cc1OC	-13.1%	?	-0.4	-3.2%	1.6%
CN1C(=O)c2ccccc2Sc2ccc(NC(=O)N3CCN(c4ccc(F)cc4)CC3)cc21	-23.3%	4.9%	-3.9	-77.2%	28.2µM*
O=C(CCCCn1c(=O)[nH]c2ccsc2c1=O)N1CCN(c2cccc(C(F)(F)F)c2)CC1	?	-7.2%	74.0*	-39.9%	?
CCCCCn1c(=N)n(CC(O)COc2cccc(C)c2)c2ccccc21 (centres undefined)	1.6%	-11.5%	89.8*	-33.2%	?
CCCCn1cc(S(=O)(=O)c2ccc(CC)cc2)c(=O)c2cc(F)c(N3CCOCC3)cc21	-13.8%	-11.7%	-7.8	-11.0%	-0.4%
CCS(=O)(=O)N1CC(=O)N(c2ccc(C)c(C)c2)C(C)(C(=O)NC2CCCCC2)C1 (centres undefined)	0.0%	-2.0%	5.8	-4.9%	5.6%
COc1cc([C@H]2OC[C@](O)(Cc3ccc(O[C@@H]4O[C@H](CO)[C@@H](O)[C@H](O)[C@H]4O)c(OC)c3)[C@@H]2CO)ccc1O	-1.0%[53.3 µM]	6.9%[29.8 µM]	.	.	.
CCOc1ccc(CCNC(=O)c2ccc3c(c2)c(C)c(C)n3C)cc1	15.8µM*	?	-8.3	-12.8%	2.1%
CC(=O)Nc1sc2c(c1-c1ccc(F)cc1)CCNC2	.	-5.3%	.	.	.
COc1ccc(C(=O)O)cc1Nc1nc2ccc(C)cc2n2cnnc12	?	70.8µM*	-9.8	-13.8%	-10.1%
COc1cc(N2CCOCC2)ccc1Nc1ncc(F)c(Nc2ccccc2NS(C)(=O)=O)n1	-1.3%	8.7%[57.5 µM]	.	.	.
Cc1cc(=O)[nH]c2nnc(SCCC(C)C)n12	-4.6%	-0.1%	39.6	2.0%	-8.5%
O=C(CSc1nc(Nc2ccccc2)c2ccccc2n1)c1ccc(Cl)cc1	0.8%	7.6%	108.1*	-41.5%	-16.8%
Cc1cccc(-n2ncc3c(Nc4ccc(Oc5ccc(Cl)cc5)cc4)ncnc32)c1	-20.5%	-4.6%	48.0	-1.9%	-10.6%
CCN(c1cccc(C)c1)S(=O)(=O)c1ccc2[nH]cc(C(=O)NCCCOC)c(=O)c2c1	-21.7%	-0.7%	96.5*	-28.8%	?
COc1ccccc1CNC(=O)CSc1ncc2c(n1)-c1ccccc1N(Cc1ccc(C)cc1)S2(=O)=O	0.2%	79.4µM*	-0.6	-8.5%	-5.9%
